CtBP-E1A inh = CtBP/E1A binding inhibition; AlphaScreen GST-E1A/His-CtBP binding, 1536-well; active compounds read low; activity change, % (test concentration not listed); 0.49% of 340,000 active; AID 651724
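In 5 uL wells, 23 nL compound meets equimolar GST-E1A and His-CtBP (5X stock 125 nM each) for 2 h, 37 °C. Beads (5X, 50 ug/mL) then 1 h, 37 °C, dark.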
CCT chaperon mod = cytosolic chaperonin activity modulation; activity change, % (no concentration beside the values), hits read low; 0.3% of 360,000 active; purified chaperonin ATPase assay, HTRF ADP detection, 30 min; in the data active = activity change below about -30%
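Nucleotide hydrolysis assay: TRiC at 20–40 nM final (set by batch activity) with 10 uM ATP, 30 min at 37 °C, in presence of 76 uM compound. Detection by competitive ADP HTRF, 30 min ambient.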
pAkt inh = Akt phosphorylation inhibition; Neuro2A IGF-stimulated pAkt S473 HTRF, 20 min; active compounds read low; activity change, % for hits at 50 µM; 0.32% of 360,000 active; AID 651550; in the data active = activity change below about -80%; inconclusive = mostly about -51% to -80%
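Single-point screen (50 µM final compound) in Neuro2A cells stimulated 20 min with 6 nM IGF at 37 deg C. After lysis, Ser473-phosphorylated Akt read by HTRF (ex 330 nm, em 615/665 nm) as the 665/615 ratio.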
Six1-Eya2 inh = blocks human Six1 binding to Eya2; Q15475+O00167; AlphaScreen GST-Six1/His-Eya2 binding, biochemical; active compounds read low; activity change, % (concentration not given with the values); 0.56% of 360,000 active; AID 651725
Target sequence (O00167 whole entry, looked up): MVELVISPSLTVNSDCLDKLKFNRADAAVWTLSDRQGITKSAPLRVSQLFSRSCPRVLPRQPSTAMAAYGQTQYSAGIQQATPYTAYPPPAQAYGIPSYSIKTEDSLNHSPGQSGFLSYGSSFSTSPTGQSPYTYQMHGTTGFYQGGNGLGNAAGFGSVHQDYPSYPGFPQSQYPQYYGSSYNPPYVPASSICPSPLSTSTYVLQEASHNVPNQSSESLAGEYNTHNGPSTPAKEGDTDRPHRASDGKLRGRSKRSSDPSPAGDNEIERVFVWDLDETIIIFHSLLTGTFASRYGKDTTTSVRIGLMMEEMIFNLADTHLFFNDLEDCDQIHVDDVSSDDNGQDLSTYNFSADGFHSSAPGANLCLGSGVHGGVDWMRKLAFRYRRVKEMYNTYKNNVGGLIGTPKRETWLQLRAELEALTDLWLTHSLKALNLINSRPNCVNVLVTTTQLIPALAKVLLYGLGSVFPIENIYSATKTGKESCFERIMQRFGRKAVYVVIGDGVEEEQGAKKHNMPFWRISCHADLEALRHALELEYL
Target sequence (Q15475 whole entry, looked up): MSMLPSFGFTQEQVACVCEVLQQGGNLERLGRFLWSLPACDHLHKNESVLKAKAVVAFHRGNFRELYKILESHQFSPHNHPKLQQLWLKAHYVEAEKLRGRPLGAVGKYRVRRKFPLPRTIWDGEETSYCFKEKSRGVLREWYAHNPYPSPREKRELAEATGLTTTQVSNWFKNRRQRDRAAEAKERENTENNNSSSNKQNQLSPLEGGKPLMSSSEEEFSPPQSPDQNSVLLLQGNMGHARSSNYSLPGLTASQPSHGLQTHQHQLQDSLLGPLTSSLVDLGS
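Homogeneous AlphaScreen proximity assay pairing GST-Six1 with His-tagged Eya2 (added as 5X mix: 250 nM and 500 nM) in 50 mM Tris pH 8.0, 300 mM NaCl, 1 mM TCEP. Glutathione donor and nickel acceptor beads; 1 h, 37 °C, dark.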
Of the large screens only hits and unclear results are named; the others gave an inactive call. A selection: hits, their analogues and other compounds. The true share with any hit is near 1.3%. Rule as the data show it, unless noted: active = activity change below about -65%; inconclusive = mostly about -30% to -63%; inactive = weaker than that.

CC(C)C(=O)N1CCCC1(C)C(=O)Nc1ccc(-n2cncn2)cc1 (stereo not given)	none
O=C(Nc1ccc(F)cc1F)c1ccc2nc(N3CCOCC3)sc2c1	none
Cc1ccccc1-c1nn[nH]n1	none
COc1ccc(CN2CC[C@H]3C=CC[C@@H](C(=O)NCCc4ccccc4)[C@H]3C2=O)cc1OC	none
Cc1ccc(NCc2ccc(O)c3ncccc23)cc1	CtBP-E1A inh -78, Six1-Eya2 inh -72
COCc1cc(CN2CCN(C)CC2)c(O)c2ncccc12	CtBP-E1A inh -93, Six1-Eya2 inh -92
CN(C)c1cccc(C(=O)NCc2ccc3c(c2)OCO3)c1	CCT chaperon mod -40
COc1cc(F)ccc1S(=O)(=O)N1CCN(c2ccccc2)CC1	none (no result: CtBP-E1A inh)
C=CCOc1ccc(CNn2cn[nH]c2=S)cc1OCC	pAkt inh -82.0%
CC1=Nc2ccccc2/C1=C/c1sc(=S)n(-c2cccc(C(=O)O)c2)c1O	CtBP-E1A inh -67.4, Six1-Eya2 inh inconclusive
CCOC(=O)c1c(C)nc2sc3c(c2c1-c1ccc(OC)cc1)NC(c1ccccc1)NC3=O (stereo not given)	none
O=C(CSc1nnc(-c2ccc(C(F)(F)F)cn2)o1)Nc1cccc(Cl)c1	CtBP-E1A inh inconclusive, Six1-Eya2 inh -71
COc1cccc(C=Nc2cc(C)cc(C)c2)c1O	none
CN(CC(=O)NC1CCCC1)S(=O)(=O)c1cccc(Cl)c1	none
COC(=O)[C@@]1(Cc2ccc(F)cc2)[C@H]2c3cc(C(=O)N4CCCC4)n(Cc4ccc(C)o4)c3C[C@H]2CN1C(=O)c1ccccc1	none
COc1ccccc1-c1c(C)oc2c(CN3CCN(C)CC3)c(O)ccc2c1=O	none
Cc1ccc(NC(=O)c2cc(=O)c3ccccc3o2)c(C)c1	none
O=C(O)c1cc(Cl)c2c(c1)OCO2	CCT chaperon mod -61 (no result: CtBP-E1A inh)
Cn1nc([N+](=O)[O-])nc1Sc1cccc2cccnc12	Six1-Eya2 inh -90 (no result: CtBP-E1A inh)
Cc1ccccc1/C=N/n1c(-c2ccccn2)n[nH]c1=S	Six1-Eya2 inh -89.7
O=C1CC(Sc2ncccn2)C(=O)N1c1ccccc1 (stereo not given)	none
CC(=O)c1c(C)nc(C)nc1NC(=O)C(C)C	pAkt inh -124.3%
COc1ccc(S(=O)(=O)Nc2ccc3c(c2)C(=O)N([C@@H](C)CO)C[C@@H](C)[C@H](CN(C)S(=O)(=O)c2ccc(F)cc2)OCCCC[C@H](C)O3)cc1	none
NCCc1nnc(SCC(=O)Nc2cccc(Cl)c2)o1	none (no result: CtBP-E1A inh, pAkt inh)
Cc1ccc(C)c(N2N=C(C(=O)NCCN3C(=O)S/C(=C\c4cccnc4)C3=O)CCC2=O)c1	none
CCOC(=O)C[n+]1c(C)ccc2c1CCC2	pAkt inh -109%
O=C(OC(C(=O)NCc1ccc(F)cc1)c1ccccc1)c1ccco1 (stereo not given)	none
O=C(CCC(=O)Nc1ccc(Br)cc1)N/N=C/c1cc([N+](=O)[O-])ccc1O	none
CN(C(=O)COC(=O)c1ccc2ccccc2n1)C1CCCCC1	none
CN(C(=O)CSc1nc(N)nn1-c1ccccc1)c1ccccc1	CCT chaperon mod -70
CC(=O)c1ccc(NC(=O)COC(=O)c2ccccc2N=Nc2ccc(N(C)C)cc2)cc1	Six1-Eya2 inh -68
O=C(CNCc1ccccn1)Nc1ccc([N+](=O)[O-])cc1C(=O)Nc1ccccc1F	CtBP-E1A inh -88.6, Six1-Eya2 inh -93.3
O=C1NC(c2cccc3ccccc23)Nc2ccccc21 (stereo not given)	none
COc1ccc(NC(=O)CNC(=O)c2nn(-c3ccc(OC)cc3OC)c(=O)c3ccccc23)c(OC)c1	CCT chaperon mod -56
CN(C)/C=C(\C#N)C(=O)c1cccc(Oc2ccc(Br)cc2)c1	pAkt inh -112%
CCS(=O)(=O)NCC(c1cccnc1)N1CCN(c2ccccc2)CC1 (stereo not given)	none
CC1CCCCN1CCNC(=O)C1CCN(S(=O)(=O)c2cccc3nsnc23)CC1 (stereo not given)	CCT chaperon mod -34.5 (no result: CtBP-E1A inh, pAkt inh)
O=C(Cn1ccc2ccccc2c1=O)NCCC(=O)NC1CCN(Cc2ccccc2)CC1	CCT chaperon mod -31
O=c1c2ccccc2nc2c3ccccc3c(NCCO)nn12	CtBP-E1A inh -71, Six1-Eya2 inh -69
CCS(CC)=NS(=O)(=O)c1ccc(NC(C)=O)cc1	pAkt inh -118%
COc1cc(Br)cc(C=Nc2cccc(C(F)(F)F)c2)c1O	CCT chaperon mod -30.6
CC(=O)c1c(NC(=O)C(C)C)nc(C)nc1-c1ccccc1	none
Nc1nnc(SC2CC(=O)N(c3ccccc3)C2=O)s1 (stereo not given)	CCT chaperon mod -97
O=C(N/N=C/c1ccc(O)cc1O)C1CC1	none (no result: CtBP-E1A inh)
O=S(=O)(c1ccc(Br)cc1)N1CCN(c2cc(-c3ccccc3)nc3ncnn23)CC1	none (no result: pAkt inh)
Cc1cccc(NC(=O)CCC(=O)N/N=C/c2cc([N+](=O)[O-])ccc2O)c1	CtBP-E1A inh -90, Six1-Eya2 inh -79
CCOC(=O)C1=C(C)N=c2s/c(=C/c3cccc([N+](=O)[O-])c3O)c(=O)n2C1c1ccccc1 (stereo not given)	CtBP-E1A inh -80, Six1-Eya2 inh -71
CC(=Nc1ccccc1)C1=C(O)C(Cc2ccc(O)cc2)NC1=O (stereo not given)	CCT chaperon mod -68.1
O=C(COC(=O)c1ccc(Cl)cc1Cl)Nc1cccc(S(=O)(=O)NC2=NCCC2)c1	none
CN(C)C(CNC(=O)c1cccc(S(=O)(=O)N2CCN(c3ccccc3)CC2)c1)c1ccccc1 (stereo not given)	CCT chaperon mod -45.7
COc1ccc(C(=O)CCC(=O)NC2=NCCS2)cc1	CCT chaperon mod -81.1 (no result: CtBP-E1A inh, pAkt inh)
O=C(CNC(=O)c1ccncc1)N/N=C/c1cc(Br)ccc1O	CtBP-E1A inh -66, Six1-Eya2 inh inconclusive
CCOC(=O)N1CCN(Cc2cc(Cl)c3cccnc3c2O)CC1	CtBP-E1A inh -91, Six1-Eya2 inh -78
COC(=O)c1c(C(=O)OC)c2ccccn2c1C(=O)c1ccccc1	none
COc1ccc(-c2cc(C(=O)N3CCN(c4ncccn4)CC3)c3ccccc3n2)cc1OC	CCT chaperon mod -60
Nc1[nH]c(C(=O)c2ccccc2)c(-c2ccccc2C(F)(F)F)c1C(=O)NCCc1c[nH]c2ccccc12	none
Cc1c(C(=O)NCCN2CCCC(O)C2)oc2c(F)cccc12 (stereo not given)	none
CC1CCCCN1C(=O)COC(=O)c1cccc(NS(=O)(=O)c2ccccc2)c1 (stereo not given)	none
CCOC(=O)c1nc(Nc2cc(Cl)ccc2OC)c2ccccc2n1	none (no result: CtBP-E1A inh)
Cc1c(C#N)c2ncn(Cc3ccccn3)c(=O)c2n1-c1ccccc1	CCT chaperon mod -80
O=C(O)c1cccc(S(=O)(=O)Nc2ccc3oc(=O)sc3c2)c1	pAkt inh -113.8%
N#Cc1ccc(OCC(=O)NCC2COc3ccccc3O2)cc1 (stereo not given)	CCT chaperon mod -41
CCN(C(=O)COC(=O)c1cccnc1)c1cccc2ccccc12	CCT chaperon mod -50 (no result: CtBP-E1A inh)
Cc1[nH]c2ccccc2c1C(=O)CN1CCCCC1CCO (stereo not given)	pAkt inh -109.5%
COc1cc(S(=O)(=O)NC2CCCCC2)ccc1Cl	pAkt inh -119%
O=C(CN1CCN(Cc2ccccc2)CC1)Nc1ccc([N+](=O)[O-])cc1C(=O)Nc1ccccc1F	none (no result: CtBP-E1A inh)
CCc1cc(=O)oc2cc(C)cc(OCC(=O)N3CCC(C(=O)NC(C)C)(c4ccccc4)CC3)c12	none
